# Screening data (PubChem BioAssay)
# Vaccinia Venus – qHTS for Stage-Specific Inhibitors of Vaccinia Orthopoxvirus: Venus Reporter Primary qHTS; actives 0.46% (n = 330,000); Vaccinia virus Venus reporter expression, fluorescence; Potency, µM (series often up to 36.5 µM), for the others: at the top dose activity change, negative = inhibition, most hits filed as inhibitors; calls by dose curve; tested in A549 cells; further: potency means the concentration at half of the fitted maximal effect; on the % scale 0 is the no-effect control and ±100 the full control effect; nearly all actives have a fitted effect of over 30% in size
# VACV mCherry inh – qHTS for Stage-Specific Inhibitors of Vaccinia Orthopoxvirus: mCherry Reporter Primary qHTS. Vaccinia virus mCherry reporter infection, fluorescence. Potency, µM (titrated, usually from 36.5 µM), without a hit: at the top dose activity change, negative = inhibition, most hits filed as inhibitors. actives 0.63% (n = 310,000); calls by dose curve; tested in A549 cells; further: potency means the concentration at half of the fitted maximal effect; on the % scale 0 is the no-effect control and ±100 the full control effect; nearly all actives have a fitted effect of over 35% in size
# Marburg entry inh – qHTS for inhibitors of binding or entry into cells for Marburg Virus | Potency, µM (titrated, usually from 37.8 µM), for the others: at the highest dose activity change, negative = inhibition, usual class: inhibitors | actives 1.8% (n = 300,000) | Marburg virus pseudotyped entry inhibition, cell reporter; calls by dose curve; tested in HEK293 cells; further: potency means the concentration at half of the fitted maximal effect; on the % scale 0 is the no-effect control and ±100 the full control effect
# Shiga inhibitor – A qHTS for Small Molecule Inhibitors of Shiga Toxin; Vero cells, Shiga toxin protein synthesis inhibition reporter; inhibition, % at 38.7 µM; actives 9.2% (n = 290,000); AID 2315, 2010; in the data active means inhibition mostly above about 28%, no sharp cut-off; inactive means mostly below about 43%; further: 0% is about no effect
# Lassa entry inh – qHTS for Inhibitors of binding or entry into cells for Lassa Virus; Lassa virus pseudotype entry inhibition, cell reporter; Potency, µM (doses to about 37.9 µM), without a hit: at the top dose activity change, negative = inhibition, hits mostly inhibitors; actives 1.2% (n = 300,000); AID 540256, 2011; calls by dose curve; tested in HEK293 cells; further: potency means the concentration at half of the fitted maximal effect; on the % scale 0 is the no-effect control and ±100 the full control effect; nearly all actives have a fitted effect of over 50% in size
# Cycloheximide cs – Cycloheximide Counterscreen for Small Molecule Inhibitors of Shiga Toxin; cell reporter, cycloheximide protein synthesis inhibition counterscreen; max response, %; actives 12% (n = 300,000); in the data active means max response mostly above about 13%, no sharp cut-off; inactive means mostly below about 14%; further: read at 38.3 µM for the half of the compounds with a filed dose; 0% is about no effect
# * marks the source's active call; other numbers are inactive results; i = inactive; ? = inconclusive; . = no result shown; [ ] = remark or other dose. Only a selection was taken, and hits are over-represented in it overall.
SMILES,Vaccinia Venus,VACV mCherry inh,Marburg entry inh,Shiga inhibitor,Lassa entry inh,Cycloheximide cs
Cc1cc(C(=O)Nc2cccc(NC(=O)c3ccco3)c2)ccc1[N+](=O)[O-],-9%,i,12%[46.1 µM],27*,-27%[46.1 µM],19*
O=C(c1cc(-c2ccccc2O)on1)N1CCc2ccccc2C1,-8%,-10%,.,51,.,25*
CSCC[C@H](NC(=O)[C@H](Cc1c[nH]c2ccccc12)NC(=O)CNC(=O)[C@H](Cc1ccc(O)cc1)NC(=O)[C@H](C)NC(=O)[C@H](CCC(=O)O)NC(=O)[C@H](CCC(=O)O)NC(=O)[C@H](CCC(=O)O)NC(=O)[C@H](CCC(=O)O)NC(=O)[C@H](CCC(=O)O)NC(=O)[C@H](CC(C)C)NC(=O)[C@H](Cc1c[nH]c2ccccc12)NC(=O)[C@@H]1CCCN1C(=O)CNC(=O)[C@@H]1CCC(=O)N1)C(=O)N[C@@H](CC(=O)O)C(=O)N[C@@H](Cc1ccccc1)C(=O)NCC(=O)O,.,.,.,3,.,-7
COc1ccc(CN(C)CC(=O)Nc2ccccc2-c2ccccc2)c(OC)c1,-20%,-11%,?,-2,?,11
Cc1ccc(NC(=O)C2=C(O)c3sccc3N(C)S2(=O)=O)cc1,.,.,1%,27,-3%,23*
Cc1ccc(NCC(=O)Nc2ccc(Br)cc2)cc1C,.,.,.,27,.,18*
CNC(=O)Cn1c(=O)c2cccn2c2ccc(F)cc21,-2%,-1%,.,.,-15%[46.1 µM],.
CS(=O)(=O)Nc1cccc(C2=NN(S(C)(=O)=O)C(c3ccc4c(c3)OCO4)C2)c1 (stereo not given),-21%,-21%,-6%,50*,?,25*
Cc1cc(O)cc(C)c1C=Cc1cncc(C(=O)OC(C)(C)C)c1,.,.,.,.,0.79µM*,.
COc1cccc(C2c3[nH]c4ccccc4c3CCN2Cc2cccn2-c2ncccn2)c1 (stereo not given),.,.,.,21,.,-3
O=C(N/N=C/c1cn(-c2ccccc2)nc1-c1cccnc1)c1ccccc1,-11%,-3%,?,5,-27%[46.1 µM],-1
Cc1ccc(SCC(=O)Nc2cccc(C)c2)cc1,.,.,.,24,.,19*
C/C(=N\NC(=O)c1cccc(O)c1)c1ccc(NC(=O)Cc2ccccc2)cc1,-18%,-2%,?,69*,9%,34*
Cc1noc(C)c1C(=O)N1CCCC(C(=O)c2cccc(C(F)(F)F)c2)C1 (stereo not given),-7%,i,18%[46.1 µM],-1,8%,1
CCN(C(=O)CSc1nnc(-c2ccncc2)n1Cc1ccccc1)C1CCS(=O)(=O)C1 (stereo not given),-12%,-12%,-6%[46.1 µM],12,.,-2
Fc1ccc(-c2cc(-c3cccs3)cc(-c3ccccc3)n2)cc1,.,.,.,24,.,-2
CCCNC(=O)OC[C@H]1O[C@H](CCON=CC[C@@H]2C=C[C@H](OC(C)=O)[C@@H](COC(C)=O)O2)C=C[C@H]1Oc1ccc(OC)cc1,.,.,6%[14.2 µM],.,7%[14.3 µM],.
CC(=O)c1sc(-c2ccccc2Cl)nc1C,.,.,.,-1,.,-1
O=C(NCCc1ccccc1)C(=Cc1ccc(C(=O)O)cc1)C(=O)NCCc1ccccc1,-3%,3%,?,26,5%,-2
CN(C)c1ccc(/C=C/c2cc3ccccc3cn2)cc1,-29%,-28%,.,.,.,.
CC1CCc2c(C(=O)NCc3ccco3)csc2C1 (stereo not given),-16%,-7%,-1%[46.1 µM],48,-1%,17*
CCCCN(c1ccccc1)S(=O)(=O)c1ccc2c(c1)CC(C)N2C(=O)C1CC1 (stereo not given),-8%,-10%,.,.,?,.
CCc1ccc(/C=N/NC(=O)c2nnn(-c3nonc3N)c2C(C)C)cc1,-24%,-7%,?,18,?,-2
O=C(N/N=C/c1ccc(OC(=O)c2cccs2)cc1)c1cccc(F)c1,.,.,-33%,31,11%,47*
COc1ccc(C(=O)CSc2nc(C)cc(=O)[nH]2)cc1C,-16%,i,0%[46.1 µM],-6,25%[46.1 µM],-3
O=C(Nc1ccc2c(c1)OCO2)c1cc(C2CC2)on1,-14%,-13%,.,52*,.,34*
O=C(N/N=C/c1cccnc1)c1cc(Br)ccc1O,.,.,.,53*,.,26*
